# The entries come from a sample that favours hits as a whole.
# VCAM1 TNFa pot = potentiators of TNFa-induced VCAM1 expression, primary screen, imaging, HUVEC, TNFa stimulus, immunofluorescence. AID 808, 2007. HUVEC TNFa-stimulated VCAM-1 immunofluorescence, high-content imaging; scaled per plate to unstimulated/TNFa-only wells. actives 0.19% (n = 93,000). activation, % at 2 µM;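 active = activation above the screen mean plus 3 SD, with well images confirming the hit on visual review, cut at about 28% in these data, passing the limit was not always enough; inconclusive = activation above that limit but images do not confirm it; inactive = activation not above that limit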;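 also: signal is the number of cytoplasmic VCAM-1 stained grains per positive cell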
# VCAM1 pot confirm = potentiators of TNFa-induced VCAM1 expression, confirmation, imaging, HUVEC, triplicate retest. shares compounds with VCAM1 TNFa pot. HUVEC TNFa-stimulated VCAM-1 immunofluorescence imaging. activation, % at 2 µM. 230 tested, under 10 active;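 active = activation above 30% in triplicate retests at 2 µM, then confirmed by visual review of the well images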;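 also: scaled per plate between unstimulated and TNFa-stimulated DMSO control wells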
# Active calls of the source: *; ? = inconclusive.
SMILES,VCAM1 TNFa pot,others
O=C(NCCN1CCN(c2ccccc2F)CC1)C1CCCN(S(=O)(=O)c2cnc[nH]2)C1 (stereo unspecified),5,
NC(=O)C1(N2CCCCC2)CCN(S(=O)(=O)c2cc(Cl)ccc2Cl)CC1,6,
N#Cc1ccccc1Sc1ccccc1C(=O)Nc1ccccc1,1,
COc1cc(-c2nnc(CSc3nnc4nc(C)cc(C)n34)o2)cc(OC)c1OC,-1,
CN(C)c1oc(-c2cccs2)nc1C#N,0,
O=C(Nc1ccc2nsnc2c1)c1ccc2c(c1)OCO2,-30,
CN(C(=O)CSc1nc(-c2ccccc2)cn1N)C(c1ccccc1)c1ccccc1,-3,
COC(=O)c1c(NC(=O)Cc2ccccc2)sc(C)c1C,0,
CCc1ccc(C(=O)NC(CC(C)C)C(=O)O)cc1 (stereo unspecified),-1,
COc1ccc(CNC(=O)c2ccc(CN3CCOCC3)cc2)cc1,-8,
COC(=O)CSC(C(=O)Nc1ccc(C)c(C)c1)c1ccccc1 (stereo unspecified),-1,
COc1ccc(CNC(=O)Oc2ccccc2)cc1Cl,-2,
CCOc1ccc(C(=O)C2CCN(CC(=O)Nc3ccccc3N3CCOCC3)CC2)cc1,-31,
CCN(CC)C(=O)CSc1nc(N)c(C#N)c(-c2cccs2)c1C#N,-13,
COC(=O)c1cccc(NC(=O)C23CC4CC(C2)CC(n2cncn2)(C4)C3)c1,-8,
COc1ccc(/C=N/N=C2/NC(=O)C(c3ccccc3)(c3ccccc3)S2)cc1,-6,
O=C(CC12CC3CC(CC(C3)C1)C2)NCC(=O)N1CCc2ccccc2C1,1,
O=C(CN1C(=O)NC2(CCCC2)C1=O)Nc1ccccc1F,1,
CCN(CC)S(=O)(=O)c1cc([N+](=O)[O-])ccc1NNC(=O)Nc1ccc(Cl)c(Cl)c1,-23,
COC(=O)Nc1c(C)nn(Cc2ccccc2C)c1C,16,
CC(C)Oc1ccc(C2C(C(=O)c3ccco3)=C(O)C(=O)N2CCCN(C)C)cc1 (stereo unspecified),-23,
O=C(CCc1ccccc1)Nc1ccc(N2CCOCC2)c(Cl)c1,-5,
COc1ccc(NC(=O)C2CC2)cc1NS(=O)(=O)c1ccc(F)cc1,-2,
C=C(C)CSc1nc(N)c2c(C)c(C)sc2n1,0,
Clc1ccc(COc2ccccn2)cc1Cl,-8,
SMILES,VCAM1 TNFa pot,others
CC1=C([N+](=O)[O-])C(c2cccc(Br)c2)C2=C(N1)c1ccccc1C2=O (stereo unspecified),-93,
Cc1ccc(S(=O)(=O)Cc2ccc(C(=O)O)o2)cc1,0,
CCOC(=O)c1cc(CC)sc1NC(=O)Cc1ccccc1,35*,VCAM1 pot confirm=-9
Cn1c(SCC(=O)NCc2ccc(F)cc2)nc2ccccc21,50*,VCAM1 pot confirm=-2
CCNc1nc(NCC)nc(N2CC(=O)N(CC(=O)OCC)C2=N)n1,-17,
CCCCCCc1cc2cc(C(=O)NCc3ccccc3)c(=N)oc2cc1O,51*,VCAM1 pot confirm=-6
C=C(C)C1CC=C(C)/C(=N/NC(=O)COc2cccc3ccccc23)C1 (stereo unspecified),6,
O=C1C=C(O)CC(c2ccc(Cl)c(Cl)c2)C1 (stereo unspecified),?,VCAM1 pot confirm=-1
CC(=O)Nc1cccc(NC(=O)c2cc3ccccc3o2)c1,-6,
O=C(Oc1ccc(Cl)cc1N1C(=O)CCC1=O)c1ccco1,-9,
Cc1ccc(S(=O)(=O)NC(=O)NCc2ccc(Cl)cc2)cc1,-17,
CCCCC1CC1C(=O)Nc1ncc2c(n1)CC(C)(C)CC2=O (stereo unspecified),3,
O=C1C=C(O)CC(c2ccc(Cl)cc2)C1 (stereo unspecified),-3,
O=S1(=O)CCC(S(=O)(=O)N2CCCCCC2)C1 (stereo unspecified),-18,
Cc1nn(Cc2ccc(C(=O)N3c4ccc(F)cc4CCC3C)o2)c(C)c1Br (stereo unspecified),-1,
O=C(CN1C(=O)c2ccccc2C1=O)NCC1COc2ccccc2O1 (stereo unspecified),-17,
CCOC(=O)Cc1nnc(NC(=O)CSc2nnc3c4ccccc4n(C)c3n2)s1,-8,
CC(=O)Nc1ccc(S(=O)(=O)NC(CC(=O)NC2CCCCC2C)C(C)C)cc1 (stereo unspecified),31*,VCAM1 pot confirm=-14
C1CSC2(N1)C1CC3CC2CC(C1)C31NCCS1 (stereo unspecified),-9,
CC1(C)Cc2ccccc2C(=NCCCCCC(=O)O)N1,33,
CCOC(=O)C(NC(=O)c1ccccc1)(Nc1nnc(C)s1)C(F)(F)F (stereo unspecified),17,
COCCn1c(SCC(=O)Nc2ccc(Cl)cn2)nc2ccccc21,-7,
C=CCn1c(N)c(C(=O)NC2CCCCC2)sc1=S,-8,
O=C(CSc1nnc2c3cc(F)ccc3nc(-c3ccccc3)n12)N1CCOCC1,-14,
CC(C)CNC(=S)NNC(=O)c1ccco1,-38,
CCNC(=O)/N=C1/NC(=O)C(C(C)C)O1 (stereo unspecified),-9,
COC(=O)c1ccc(C)c(NC(=O)C2COc3ccccc3O2)c1 (stereo unspecified),-7,
Cc1ccccc1-c1nc(Cc2ccccc2)no1,9,
CCCC(C)C(=O)Nc1ccncc1 (stereo unspecified),32,
CC1CCN(c2ccccc2NC(=S)NC(=O)c2ccco2)CC1,-6,
